Assay results published in the supplement of paper PMC8728848.
The sample as a whole holds a higher share of the strongest signals than the screen did.

Assays:
Assay in all cases: glycan array binding signal (z-score within array); higher = stronger binding
Details in all cases: glycan notation: IUPAC condensed, linker removed
[1] = biological target: Fuc(a1-2)Gal(b1-3)GalNAc(b1-3)Gal(a1-4)Gal(b1-4)Glc
How it was run: (§1)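 From the Consortium for Functional Glycomics database, 3228 arrays were curated, keeping only those whose protein sequence was available. Binding is given as a within-array Z-score averaged across arrays sharing a protein sequence and across linkers. Negative Z-scores can be read as non-binding.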

[2] = biological target: Fuc(a1-2)Gal(b1-3)GlcNAc(b1-3)GalNAc
How it was run: as §1

[3] = biological target: Fuc(a1-2)Gal(b1-3)[Fuc(a1-4)]GlcNAc(b1-2)Man(a1-3)[Fuc(a1-2)Gal(b1-3)[Fuc(a1-4)]GlcNAc(b1-2)Man(a1-6)]Man(b1-4)GlcNAc(b1-4)[Fuc(a1-6)]GlcNAc(b1-4)[Fuc(a1-6)]GlcNAc
How it was run: as §1

[4] = biological target: Fuc(a1-2)Gal(b1-4)[Fuc(a1-3)]GlcNAc(b1-2)Man(a1-3)[Fuc(a1-2)Gal(b1-4)[Fuc(a1-3)]GlcNAc(b1-2)Man(a1-6)]Man(b1-4)GlcNAc(b1-4)[Fuc(a1-6)]GlcNAc
How it was run: as §1

[5] = biological target: Fuc(a1-2)[Gal(a1-4)]Gal(b1-4)GlcNAc
How it was run: as §1

[6] = biological target: Fuc(a1-3)[Gal3S(b1-4)]GlcNAc
How it was run: as §1

[7] = biological target: Fuc(a1-4)GlcNAc
How it was run: as §1

[8] = biological target: Gal(a1-3)Gal(b1-4)[Fuc(a1-3)]GlcNAc
How it was run: as §1

[9] = biological target: Gal(a1-4)GlcNAc
How it was run: as §1

[10] = biological target: Gal(b1-3)Gal
How it was run: as §1

[11] = biological target: Gal(b1-3)GlcNAc(b1-2)Man
How it was run: as §1

[12] = biological target: Gal(b1-3)GlcNAc(b1-3)Gal(b1-4)[Fuc(a1-3)]GlcNAc
How it was run: as §1

[13] = biological target: Gal(b1-3)GlcNAc(b1-3)Gal(b1-4)[Fuc(a1-3)]GlcNAc(b1-6)[Gal(b1-3)GlcNAc(b1-3)]Gal(b1-4)Glc
How it was run: as §1

[14] = biological target: Gal(b1-4)Glc
How it was run: as §1

[15] = biological target: Gal(b1-4)GlcNAc(b1-3)Gal(b1-4)GlcNAc(b1-3)GalNAc
How it was run: as §1

[16] = biological target: Gal(b1-4)GlcNAc(b1-3)GalNAc
How it was run: as §1

[17] = biological target: Gal3S(b1-4)GlcNAc
How it was run: as §1

[18] = biological target: Gal3S(b1-4)[Fuc(a1-3)]GlcNAc
How it was run: as §1

[19] = biological target: GalNAc(a1-3)Gal
How it was run: as §1

[20] = biological target: GalNAc(b1-3)GalNAc
How it was run: as §1

[21] = biological target: GalNAc(b1-3)GlcNAc
How it was run: as §1

[22] = biological target: GalNAc3S(b1-4)[Fuc(a1-3)]GlcNAc
How it was run: as §1

[23] = biological target: GlcNAc(a1-4)Gal(b1-3)GlcNAc
How it was run: as §1

[24] = biological target: GlcNAc(b1-3)Gal(b1-3)GalNAc
How it was run: as §1

[25] = biological target: GlcNAc(b1-3)Gal(b1-4)Glc
How it was run: as §1

[26] = biological target: GlcNAc(b1-3)Gal(b1-4)GlcNAc(b1-2)Man(a1-3)[GlcNAc(b1-3)Gal(b1-4)GlcNAc(b1-2)Man(a1-6)]Man(b1-4)GlcNAc(b1-4)[Fuc(a1-6)]GlcNAc
How it was run: as §1

[27] = biological target: GlcNAc(b1-3)Gal(b1-4)GlcNAc(b1-3)Gal(b1-4)GlcNAc(b1-2)Man(a1-3)[GlcNAc(b1-3)Gal(b1-4)GlcNAc(b1-3)Gal(b1-4)GlcNAc(b1-2)Man(a1-6)]Man(b1-4)GlcNAc(b1-4)[Fuc(a1-6)]GlcNAc
How it was run: as §1

[28] = biological target: GlcNAc(b1-3)Gal(b1-4)GlcNAc(b1-3)Gal(b1-4)GlcNAc(b1-2)[GlcNAc(b1-3)Gal(b1-4)GlcNAc(b1-3)Gal(b1-4)GlcNAc(b1-6)]Man(a1-6)[GlcNAc(b1-3)Gal(b1-4)GlcNAc(b1-3)Gal(b1-4)GlcNAc(b1-2)Man(a1-3)]Man(b1-4)GlcNAc(b1-4)[Fuc(a1-6)]GlcNAc
How it was run: as §1

[29] = biological target: GlcNAc(b1-3)Gal(b1-4)GlcNAc(b1-3)Gal(b1-4)GlcNAc(b1-3)Gal(b1-4)GlcNAc(b1-2)Man(a1-3)[GlcNAc(b1-3)Gal(b1-4)GlcNAc(b1-3)Gal(b1-4)GlcNAc(b1-3)Gal(b1-4)GlcNAc(b1-2)Man(a1-6)]Man(b1-4)GlcNAc(b1-4)[Fuc(a1-6)]GlcNAc
How it was run: as §1

[30] = biological target: GlcNAc(b1-3)Gal(b1-4)GlcNAc(b1-3)Gal(b1-4)GlcNAc(b1-3)Gal(b1-4)GlcNAc(b1-2)[GlcNAc(b1-3)Gal(b1-4)GlcNAc(b1-3)Gal(b1-4)GlcNAc(b1-3)Gal(b1-4)GlcNAc(b1-6)]Man(a1-6)[GlcNAc(b1-3)Gal(b1-4)GlcNAc(b1-3)Gal(b1-4)GlcNAc(b1-3)Gal(b1-4)GlcNAc(b1-2)Man(a1-3)]Man(b1-4)GlcNAc(b1-4)[Fuc(a1-6)]GlcNAc
How it was run: as §1

[31] = biological target: GlcNAc(b1-3)GalNAc
How it was run: as §1

[32] = biological target: GlcNAc(b1-4)[GlcNAc(b1-6)]GalNAc
How it was run: as §1

[33] = biological target: GlcNAc(b1-6)GalNAc
How it was run: as §1

[34] = biological target: Man(a1-2)Man(a1-3)[Man(a1-2)Man(a1-6)]Man(a1-6)[Man(a1-2)Man(a1-2)Man(a1-3)]Man
How it was run: as §1

[35] = biological target: Man(a1-2)Man(a1-6)[Man(a1-3)]Man(a1-6)[Man(a1-2)Man(a1-2)Man(a1-3)]Man(b1-4)GlcNAc(b1-4)GlcNAc
How it was run: as §1

[36] = biological target: Man(a1-3)[Man(a1-6)]Man(a1-6)[Man(a1-3)]Man(b1-4)GlcNAc(b1-4)GlcNAc
How it was run: as §1

[37] = biological target: Man(a1-3)[Man(a1-6)]Man(b1-4)GlcNAc(b1-4)GlcNAc
How it was run: as §1

[38] = biological target: Neu5Ac(a2-3)Gal(b1-3)GlcNAc
How it was run: as §1

[39] = biological target: Neu5Ac(a2-3)Gal(b1-3)GlcNAc(b1-2)[Neu5Ac(a2-3)Gal(b1-3)GlcNAc(b1-4)]Man(a1-6)[Neu5Ac(a2-3)Gal(b1-3)GlcNAc(b1-2)Man(a1-3)]Man(b1-4)GlcNAc(b1-4)GlcNAc
How it was run: as §1

[40] = biological target: Neu5Ac(a2-3)Gal(b1-4)GlcNAc(b1-2)Man
How it was run: as §1

[41] = biological target: Neu5Ac(a2-3)Gal(b1-4)GlcNAc(b1-2)Man(a1-3)[Neu5Ac(a2-6)Gal(b1-4)GlcNAc(b1-2)Man(a1-6)]Man(b1-4)GlcNAc(b1-4)GlcNAc
How it was run: as §1

[42] = biological target: Neu5Ac(a2-3)Gal(b1-4)GlcNAc(b1-3)Gal(b1-4)GlcNAc(b1-6)[Gal(b1-3)]GalNAc
How it was run: as §1

[43] = biological target: Neu5Ac(a2-3)Gal(b1-4)GlcNAc(b1-6)[Neu5Ac(a2-3)Gal(b1-3)]GalNAc
How it was run: as §1

[44] = biological target: Neu5Ac(a2-3)Gal6S(b1-4)[Fuc(a1-3)]GlcNAc
How it was run: as §1

[45] = biological target: Neu5Ac(a2-6)Gal(b1-4)GlcNAc
How it was run: as §1

[46] = biological target: Neu5Ac(a2-6)Gal(b1-4)GlcNAc(b1-2)Man(a1-3)[Man(a1-6)]Man(b1-4)GlcNAc(b1-4)GlcNAc
How it was run: as §1

[47] = biological target: Neu5Ac(a2-6)Gal(b1-4)GlcNAc(b1-2)Man(a1-3)[Neu5Ac(a2-3)Gal(b1-4)GlcNAc(b1-2)Man(a1-6)]Man(b1-4)GlcNAc(b1-4)GlcNAc
How it was run: as §1

[48] = biological target: Neu5Ac(a2-8)Neu5Ac(a2-3)Gal(b1-3)GalNAc(b1-4)[Neu5Ac(a2-8)Neu5Ac(a2-3)]Gal(b1-4)Glc
How it was run: as §1

[49] = biological target: Neu5Gc(a2-3)Gal(b1-3)[Fuc(a1-4)]GlcNAc
How it was run: as §1

[50] = biological target: Neu5Gc(a2-3)Gal(b1-4)GlcNAc
How it was run: as §1

[51] = biological target: Neu5Gc(a2-3)Gal(b1-4)[Fuc(a1-3)]GlcNAc
How it was run: as §1

B1: LysMD3 (Homo sapiens), Q7Z3D4 (protein)
chain: MAGRHQNRSFPLPGVQSSGQVHAFGNCSDSDILEEDAEVYELRSRGKEKVRRSTSRDRLDDIIVLTKDIQEGDTLNAIALQYCCTVADIKRVNNLISDQDFFALRSIKIPVKKFSSLTETLCPPKGRQTSRHSSVQYSSEQQEILPANDSLAYSDSAGSFLKEVDRDIEQIVKCTDNKRENLNEVVSALTAQQMRFEPDNKNTQRKDPYYGADWGIG
- glycan array binding signal (z-score) [1]: 0.086
- glycan array binding signal (z-score) [2]: 0.587
- glycan array binding signal (z-score) [3]: 0.341
- glycan array binding signal (z-score) [4]: 1.97
- glycan array binding signal (z-score) [5]: 2.84
- glycan array binding signal (z-score) [6]: -0.081
- glycan array binding signal (z-score) [7]: 0.681
- glycan array binding signal (z-score) [8]: 0.873
- glycan array binding signal (z-score) [9]: 0.113
- glycan array binding signal (z-score) [10]: 0.706
- glycan array binding signal (z-score) [11]: 1.23
- glycan array binding signal (z-score) [12]: 2.15
- glycan array binding signal (z-score) [13]: -0.547
- glycan array binding signal (z-score) [14]: -0.555
- glycan array binding signal (z-score) [15]: -0.073
- glycan array binding signal (z-score) [16]: 0.375
- glycan array binding signal (z-score) [17]: -0.699
- glycan array binding signal (z-score) [18]: 0.294
- glycan array binding signal (z-score) [19]: 0.335
- glycan array binding signal (z-score) [20]: 1.67
- glycan array binding signal (z-score) [21]: 1.85
- glycan array binding signal (z-score) [22]: -0.424
- glycan array binding signal (z-score) [23]: 0.45
- glycan array binding signal (z-score) [24]: 1.5
- glycan array binding signal (z-score) [25]: 0.983
- glycan array binding signal (z-score) [26]: 1.83
- glycan array binding signal (z-score) [27]: 1.8
- glycan array binding signal (z-score) [28]: 1.87
- glycan array binding signal (z-score) [29]: 1.68
- glycan array binding signal (z-score) [30]: 2.41
- glycan array binding signal (z-score) [31]: -0.639
- glycan array binding signal (z-score) [32]: 0.46
- glycan array binding signal (z-score) [33]: 0.427
- glycan array binding signal (z-score) [34]: 0.422
- glycan array binding signal (z-score) [35]: -0.445
- glycan array binding signal (z-score) [36]: -0.113
- glycan array binding signal (z-score) [37]: -0.343
- glycan array binding signal (z-score) [38]: -0.413
- glycan array binding signal (z-score) [39]: -0.094
- glycan array binding signal (z-score) [40]: -0.604
- glycan array binding signal (z-score) [41]: 0.582
- glycan array binding signal (z-score) [42]: -0.924
- glycan array binding signal (z-score) [43]: -0.226
- glycan array binding signal (z-score) [44]: -0.291
- glycan array binding signal (z-score) [45]: -0.353
- glycan array binding signal (z-score) [46]: -1.15
- glycan array binding signal (z-score) [47]: -0.438
- glycan array binding signal (z-score) [48]: 1.66
- glycan array binding signal (z-score) [49]: -0.44
- glycan array binding signal (z-score) [50]: -0.032
- glycan array binding signal (z-score) [51]: -0.174
